1 molecule from the supplement of paper PMC8728848 can be followed below.

What all share (experiment): glycan array binding signal (z-score within array); higher = stronger binding
What all share (details): glycan notation: IUPAC condensed, linker removed

Experiment [1] addresses Fuc(a1-2)Gal(b1-3)GalNAc(a1-3)[Fuc(a1-2)]Gal(b1-4)GlcNAc. The method in brief:
(§1)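 Glycan array data were curated from 3228 arrays in the Consortium for Functional Glycomics database and kept only where the protein sequence was available. Glycan names were converted to IUPAC-condensed notation, and columns mapping to the same glycan were averaged. The binding signal is a within-array Z-score, averaged across arrays of the same protein sequence at different concentrations or buffers and across linkers. Negative Z-scores can be read as non-binding.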

Experiment [2] addresses Fuc(a1-2)Gal(b1-3)GlcNAc(b1-3)Gal(b1-4)Glc. In outline: as §1
In experiment [3] the target is Fuc(a1-2)Gal(b1-3)GlcNAc6S. In outline: as §1
The target in experiment [4] is Fuc(a1-2)Gal(b1-4)GlcNAc(b1-2)Man(a1-3)[Fuc(a1-2)Gal(b1-4)GlcNAc(b1-2)Man(a1-6)]Man(b1-4)GlcNAc(b1-4)[Fuc(a1-6)]GlcNAc. The method in brief:
as §1

The target of experiment [5] is Fuc(a1-2)Gal6S(b1-3)GlcNAc6S. The method in brief:
as §1

Experiment [6] addresses Fuc(a1-2)[Gal(a1-3)]Gal(b1-4)GlcNAc(b1-2)Man. The method in brief: as §1
In experiment [7] the target is Fuc(a1-2)[GalNAc(a1-3)]Gal(b1-3)GalNAc(a1-3)[Fuc(a1-2)]Gal(b1-4)GlcNAc. In outline:
as §1

The target in experiment [8] is Fuc(a1-2)[GalNAc(a1-3)]Gal(b1-3)GlcNAc(b1-2)Man(a1-3)[Fuc(a1-2)[GalNAc(a1-3)]Gal(b1-3)GlcNAc(b1-2)Man(a1-6)]Man(b1-4)GlcNAc(b1-4)GlcNAc. The method in brief: as §1
For experiment [9], the target named is Fuc(a1-2)[GalNAc(a1-3)]Gal(b1-4)GlcNAc(b1-6)GalNAc. In outline:
as §1

In experiment [10] the target is Fuc(a1-3)[Gal(b1-4)]GlcNAc(b1-3)Gal(b1-3)[Fuc(a1-4)]GlcNAc. In outline:
as §1

Experiment [11] addresses Fuc(a1-3)[GalNAc(b1-4)]GlcNAc6S. The method in brief: as §1
The target of experiment [12] is Gal(a1-3)Gal(b1-3)GlcNAc(b1-6)GalNAc. In outline: as §1
The target of experiment [13] is Gal(a1-3)Gal(b1-4)[Fuc(a1-3)]GlcNAc. The method in brief: as §1
The target of experiment [14] is Gal(b1-3)GalNAc(b1-4)[Neu5Ac(a2-3)]Gal(b1-4)Glc. In outline: as §1
Experiment [15] has as its target Gal(b1-3)GlcNAc(b1-3)Gal(b1-4)GlcNAc(b1-6)[Gal(b1-3)GlcNAc(b1-3)]Gal(b1-4)Glc. In outline: as §1
Experiment [16] has as its target Gal(b1-3)GlcNAc(b1-3)Gal(b1-4)[Fuc(a1-3)]GlcNAc. The method in brief:
as §1

For experiment [17], the target named is Gal(b1-4)GlcNAc(b1-2)Man(a1-3)[Gal(b1-4)GlcNAc(b1-2)Man(a1-6)]Man(b1-4)GlcNAc(b1-4)[Fuc(a1-6)]GlcNAc. The method in brief: as §1
In experiment [18] the target is Gal(b1-4)GlcNAc(b1-2)[Gal(b1-4)GlcNAc(b1-6)]Man(a1-6)[Gal(b1-4)GlcNAc(b1-2)Man(a1-3)]Man(b1-4)GlcNAc(b1-4)GlcNAc. In outline: as §1
Experiment [19] addresses Gal(b1-4)GlcNAc(b1-3)Gal(b1-4)Glc. The method in brief:
as §1

The target in experiment [20] is Gal(b1-4)GlcNAc(b1-3)Gal(b1-4)GlcNAc(b1-3)Gal(b1-4)GlcNAc(b1-2)Man(a1-3)[Gal(b1-4)GlcNAc(b1-3)Gal(b1-4)GlcNAc(b1-3)Gal(b1-4)GlcNAc(b1-2)Man(a1-6)]Man(b1-4)GlcNAc(b1-4)GlcNAc. In outline:
as §1

The target in experiment [21] is Gal(b1-4)GlcNAc(b1-3)Gal(b1-4)GlcNAc(b1-3)Gal(b1-4)GlcNAc(b1-3)Gal(b1-4)GlcNAc(b1-2)Man(a1-3)[Gal(b1-4)GlcNAc(b1-3)Gal(b1-4)GlcNAc(b1-3)Gal(b1-4)GlcNAc(b1-3)Gal(b1-4)GlcNAc(b1-2)Man(a1-6)]Man(b1-4)GlcNAc(b1-4)GlcNAc. The method in brief: as §1
The target in experiment [22] is Gal(b1-4)GlcNAc(b1-3)Gal(b1-4)GlcNAc(b1-3)Gal(b1-4)GlcNAc(b1-3)Gal(b1-4)GlcNAc(b1-2)Man(a1-3)[Gal(b1-4)GlcNAc(b1-3)Gal(b1-4)GlcNAc(b1-3)Gal(b1-4)GlcNAc(b1-3)Gal(b1-4)GlcNAc(b1-2)Man(a1-6)]Man(b1-4)GlcNAc(b1-4)[Fuc(a1-6)]GlcNAc. In outline: as §1
Experiment [23] has as its target Gal(b1-4)GlcNAc(b1-3)Gal(b1-4)GlcNAc(b1-6)[Gal(b1-3)]GalNAc. In outline:
as §1

The target of experiment [24] is Gal(b1-4)GlcNAc(b1-6)GalNAc. The method in brief: as §1

Shown is part of a subset that was picked to be rich in the strongest signals.

B1: YghJ (Escherichia coli), E3PJ90 (protein)
chain: MNKKFKYKKSLLAAILSATLLAGCDGGGSGSSSDTPPVDSGTGSLPEVKPDPTPNPEPTPEPTPDPEPTPEPIPDPEPTPEPEPEPVPTKTGYLTLGGSQRVTGATCNGESSDGFTFKPGEDVTCVAGNTTIATFNTQSEAARSLRAVEKVSFSLEDAQELAGSDDKKSNAVSLVTSSNSCPANTEQVCLTFSSVIESKRFDSLYKQIDLAPEEFKKLVNEEVENNAATDKAPSTHTSPVVPVTTPGTKPDLNASFVSANAEQFYQYQPTEIILSEGRLVDSQGYGVAGVNYYTNSGRGVTGENGEFSFSWGEAISFGIDTFELGSVRGNKSTIALTELGDEVRGANIDQLIHRYSTTGQNNTRVVPDDVRKVFAEYPNVINEIINLSLSNGATLGEGEQVVNLPNEFIEQFNTGQAKEIDTAICAKTDGCNEARWFSLTTRNVNDGQIQGVINKLWGVDTNYKSVSKFHVFHDSTNFYGSTGNARGQAVVNISNAAFPILMARNDKNYWLAFGEKRAWDKNELAYITEAPSIVRPENVTRETASFNLPFISLGQVGDGKLMVIGNPHYNSILRCPNGYSWNGGVNKDGQCTLNSDPDDMKNFMENVLRYLSNDRWLPDAKSSMTVGTNLETVYFKKHGQVLGNSAPFAFHKDFTGITVKPMTSYGNLNPDEVPLLILNGFEYVTQWGSDPYSIPLRADTSKPKLTQQDVTDLIAYMNKGGSVLIMENVMSNLKEESASGFVRLLDAAGLSMALNKSVVNNDPQGYPDRVRQRRSTPIWVYERYPAVDGKPPYTIDDTTKEVIWKYQQENKPDDKPKLEVASWQEEVEGKQVTQFAFIDEADHKTPESLAAAKQRILDAFPGLEVCKDSDYHYEVNCLEYRPGTDVPVTGGMYVPQYTQLDLSADTAKAMLQAADLGTNIQRLYQHELYFRTNGRQGERLNSVDLERLYQNMSVWLWNETKYRYEEGKEDELGFKTFTEFLNCYTNNAYVGTQCSAELKKSLIDNKMIYGEESSKAGMMNPSYPLNYMEKPLTRLMLGRSWWDLNIKVDVEKYPGVVNTNGETVTQNINLYSAPTKWFAGNMQSTGLWAPAQQEVSIESKSTVPVTVTVALADDLTGREKHEVSLNRPPRVTKTYDLKANDKVTFKVPYGGLIYIKGDSKEVQSADFTFTGVVKAPFYKDGKWQHDLNSPAPLGELESASFVYTTPKKNLNASNYTGGLEQFANDLDTFASSMNDFYGRDSEDGKHRMFTYKNLPGHKHRFANDVQISIGDAHSGYPVMNSSFSPNSTTLPTTPLNDWLIWHEVGHNAAETPLTVPGATEVANNVLALYMQDRYLGKMNRVADDITVAPEYLEESNGQAWARGGAGDRLLMYAQLKEWAEKNFDIKKWYPDGTPLPEFYSEREGMKGWNLFQLMHRKARGDEVSNDKFGGKNYCAESNGNAADTLMLCASWVAQTDLSEFFKKWNPGANAYQLPGASEMSFEGGVSQSAYNTLASLDLPKPEQGPETINQVTEHKMSAE
On to B1, for which the “glycan array binding signal (z-score)” value was -1.47 in [1]; -0.678 in [2]; 2.47 in experiment [3]; -0.129 in experiment [4]; 3.49 in experiment [5]; -1.3 in [6]. The “glycan array binding signal (z-score)” value in experiment [7] is -0.92; in experiment [8], 0.546; in experiment [9], 0.95; in [10], 2.74; in experiment [11] it was 0.125; in experiment [12] it was 0.282. Further, the “glycan array binding signal (z-score)” value in [13] was -2.21; in [14], -0.276; in [15], 1.23; in experiment [16], 2.4; in [17], 2.37; in experiment [18], 0.576. The “glycan array binding signal (z-score)” value was 0.172 in experiment [19]; 0.559 in experiment [20]; -0.172 in [21]; 2.84 in [22]; -0.193 in experiment [23]; -0.103 in experiment [24].
